Bioassay records as filed in PubChem.
Compounds with a hit are over-represented: about 9% of the library has one in this group of screens.
G9a block – inhibitors of human histone lysine methyltransferase G9a | G9a H3K9 monomethylation, AlphaScreen, 2 h | Q96KQ7 | 8.8% of 350,000 active | Potency, µM (top dose mostly 102 µM), hits mostly inhibitors | AID 504332; also: nearly all actives have a fitted effect of over 75% in size
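Using a bead-based AlphaScreen, monomethylated H3K9 product from 2 h room-temperature reactions (G9a 20 nM, peptide 500 nM, SAM 20 uM) was detected with 0.5 ug/mL rabbit anti-H3K9me1 antibody.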
JMJD2A Tudor – inhibitors of human JMJD2A Tudor domain; O75164; AlphaScreen JMJD2A-Tudor / H3K4me3 peptide binding; Potency, µM (highest dose often 114 µM), hits mostly inhibitors; 4.4% of 390,000 active; also: nearly all actives have a fitted effect of over 50% in size
ALOX12 inh – inhibitors of human 12S-lipoxygenase ALOX12 | P18054 | purified 12hLO, xylenol orange hydroperoxide absorbance | Potency, µM (highest dose often 108 µM), hits mostly inhibitors | 1.1% of 580,000 active | AID 1671190
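Purified human 12hLO at 150 nM in 25 mM Hepes, 0.01% Triton X-100, pH 7.0, preincubated 15 min at room temperature with compound. Reaction started with 40 uM arachidonic acid, 30 min at room temperature. Hydroperoxide measured by Fe-xylenol orange, 573/405 nm absorbance ratio.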
BAZ2B block – blocks human BAZ2B; AlphaScreen BAZ2B-H3K14Ac peptide displacement; Potency, µM (doses to about 114 µM), usual class: inhibitors; 4.4% of 360,000 active; also: nearly all actives have a fitted effect of over 60% in size
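AlphaScreen luminescence quantifies BAZ2B engagement of H3K14Ac peptide; the protein and biotinylated peptide are both at 50 nM final, buffer PBS pH 7.4 with 0.01% Tween-20, all steps at room temperature.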
PLK1 PBD inh – blocks phosphopeptide binding to human PLK1 polo-box domain; Plk1 PBD binding of FITC phosphopeptide, fluorescence polarization; Potency, µM, most hits filed as inhibitors; 2.8% of 360,000 active; also: series mostly up to about 57 µM; nearly all actives have a fitted effect of over 65% in size
HP1b chromo inh – blocks HP1-beta chromodomain binding to methylated histone tails; AlphaScreen HP1-beta / biotin-H3K9me3 peptide binding; P83916; 0.56% of 390,000 active; Potency, µM (series often up to 114 µM), hits mostly inhibitors; also: nearly all actives have a fitted effect of over 70% in size
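Compound inhibition of the preformed complex between 50 nM HP1-beta and 50 nM biotinylated H3K9me3 peptide was read by AlphaScreen. Buffer was PBS pH 7.4 with 0.01% Tween-20. Incubations ran 30 min at room temperature, with 10 ug/mL donor/acceptor beads.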
Each line names hits and unclear results; the compound was inactive in the other large screens; ! = a repeat was not active. Calls follow the shape of the dose curve; as a rule, active = well fitted curve in the direction sought with a large enough effect; inconclusive = small, poorly fitted or top-dose-only effect, or another doubt; inactive = no such curve, though single readings can be large; an effect the other way counts as inactive or inconclusive.

Cc1cccc2sc(NNC(=O)c3cc(=O)c4ccccc4o3)nc12	JMJD2A Tudor inconclusive, ALOX12 inh 32µM, BAZ2B block 45µM, PLK1 PBD inh inconclusive (no result: G9a block)
Cc1ccc(C(=O)O)cc1Nc1nc2ccccc2n2nnnc12	JMJD2A Tudor 32µM, ALOX12 inh inconclusive, BAZ2B block inconclusive (no result: PLK1 PBD inh)
O=C(NNC(=S)Nc1cccc(C(F)(F)F)c1)c1cccc(Cl)c1	G9a block inconclusive, ALOX12 inh inconclusive, PLK1 PBD inh inconclusive, HP1b chromo inh inconclusive
Cc1ccc(-c2nc(NCCCN(C)C)c3ccccc3n2)cc1	none (no result: G9a block, JMJD2A Tudor, BAZ2B block, HP1b chromo inh)
S=c1[nH]nc(-c2ccc3c(c2)OCO3)n1-c1ccccc1	G9a block 1.58µM, JMJD2A Tudor 5.01µM, ALOX12 inh inconclusive
CC(NC(=O)CN1CSCC1=O)c1ccc(F)cc1F (configuration not stated)	none (no result: G9a block, JMJD2A Tudor, BAZ2B block, PLK1 PBD inh, HP1b chromo inh)
CC(=O)c1ccc(NS(=O)(=O)c2cc3c(cc2C)N(C(C)=O)CCO3)cc1	none
Cc1ccc(NC(=O)C(C)N2CCC(C(=O)NCc3ccccc3)CC2)c(Br)c1 (configuration not stated)	none (no result: G9a block, JMJD2A Tudor, BAZ2B block, PLK1 PBD inh, HP1b chromo inh)
S=c1[nH]cc(-c2ccccc2)n1-c1ccccc1Cl	G9a block inconclusive, JMJD2A Tudor 50µM, ALOX12 inh inconclusive
CCOc1cc(N2CCOCC2)c(OCC)cc1NC(=O)CSc1ncn[nH]1	G9a block 45µM
NCC(c1ccco1)c1c[nH]c2ccccc12 (configuration not stated)	ALOX12 inh inconclusive
CC(=O)NCCNS(=O)(=O)c1cccc2cc(C)cnc12	none (no result: G9a block, JMJD2A Tudor, BAZ2B block, PLK1 PBD inh, HP1b chromo inh)
O=C(O)c1ccc(CSc2nc(-c3ccc(Cl)cc3)cc(C(F)(F)F)n2)cc1	JMJD2A Tudor inconclusive, BAZ2B block inconclusive, PLK1 PBD inh 21µM
COc1ccc2ccccc2c1CN1CCN(Cc2ccccc2)CC1	G9a block inconclusive, BAZ2B block inconclusive
COCC1CN(S(=O)(=O)c2ccc(OC)c(Cl)c2)CC12CCNCC2 (configuration not stated)	none (no result: G9a block, JMJD2A Tudor, BAZ2B block, PLK1 PBD inh, HP1b chromo inh)
CN(C)c1ccc(CN(C(=O)/C=C/c2ccccc2Cl)C2CCS(=O)(=O)C2)cc1 (configuration not stated)	JMJD2A Tudor 45µM, BAZ2B block 25µM
COc1ccc(S(=O)(=O)Oc2ccc3c(c2)O/C(=C\c2cccc(OC)c2OC)C3=O)cc1	none (no result: G9a block, JMJD2A Tudor, BAZ2B block, PLK1 PBD inh, HP1b chromo inh)
COc1ccc(NC(=O)c2cc(=O)c3ccccc3o2)cc1Cl	G9a block 56µM
CC(=O)NS(=O)(=O)c1ccc(Nc2ccc([N+](=O)[O-])c3nonc23)cc1	BAZ2B block 50µM
Nc1cc2c(cc1Cl)-c1ccccc1C2	none (no result: G9a block, BAZ2B block)
O=C(Oc1c(CN2CCOCC2)cc(Cl)c2cccnc12)c1ccccc1	JMJD2A Tudor inconclusive, BAZ2B block 25.1µM
CCC(CC)N1CCN(Cc2nc3ccc([N+](=O)[O-])cc3c(=O)n2-c2ccccc2F)CC1	none (no result: ALOX12 inh)
O=C(O)c1ccc(C(=O)c2ccc(Br)cc2)cc1	none (no result: G9a block, JMJD2A Tudor, BAZ2B block, PLK1 PBD inh, HP1b chromo inh)
COc1cc(OC)c(C(=O)Nc2cc(Cl)ccc2-n2cncn2)cc1OC	G9a block inconclusive
COc1ccc(C2C=C(c3ccccc3)Nc3nnnn32)cc1 (configuration not stated)	G9a block 50µM
CCOCc1nnc(NC(=O)c2ccc(OC)cc2)s1	none
Cc1cc(C)n(CCC(=O)NCC2Cc3cc(Cl)cc(-c4cnccn4)c3O2)n1 (configuration not stated)	none (no result: G9a block, JMJD2A Tudor, BAZ2B block, PLK1 PBD inh, HP1b chromo inh)
O=c1[nH]cnc(O)c1N=Nc1ccccc1	none
CC(=O)c1ccc(OCC(O)CN2CCN(c3ccc(F)cc3)CC2)cc1 (configuration not stated)	G9a block inconclusive, ALOX12 inh inconclusive, BAZ2B block inconclusive
CCOc1ccc(NC(=O)c2cccc3c(=O)c4c([nH]c23)CCCC4)cc1	none (no result: PLK1 PBD inh)
COc1ccc(-c2nn(-c3ccccc3)cc2/C=N/Nc2cccc(C(=O)O)c2)cc1	G9a block 22.4µM, JMJD2A Tudor inconclusive
CCc1cc(C(=O)OC)c(NC(=O)CC2Nc3cc(C)c(C)cc3NC2=O)s1 (configuration not stated)	G9a block inconclusive
COc1ccc(NCC(=O)Nc2ccc(Br)cc2F)c(OC)c1	JMJD2A Tudor 56.2µM, BAZ2B block 39.8µM, HP1b chromo inh inconclusive (no result: G9a block)
CCN(CC)c1ccc(NS(=O)(=O)c2cc(-c3onc(C)c3C)ccc2OC)c(C)c1	G9a block 8.91µM, JMJD2A Tudor inconclusive, ALOX12 inh inconclusive (no result: PLK1 PBD inh)
CCOC(=O)c1[nH]c2ccc(C)cc2c1N	G9a block 1.8µM, JMJD2A Tudor inconclusive
O=C(CN1C(=O)NC2(CCCC2)C1=O)Nc1cc(C(F)(F)F)ccc1N1CCCCC1	G9a block 45µM
O=C(Cn1cnc2ccccc2c1=O)Nc1nc2ccccc2s1	G9a block 44.7µM
O=C(C1=C(O)C(=O)N(c2nccs2)C1c1ccccc1)c1cc2ccccc2o1 (configuration not stated)	G9a block 3.55µM, ALOX12 inh inconclusive, BAZ2B block 39.8µM, PLK1 PBD inh inconclusive
O=C(NCc1ccc(Cl)cc1)c1n[nH]c([N+](=O)[O-])c1Cl	JMJD2A Tudor inconclusive, PLK1 PBD inh 18.9µM
Cc1ccc(C)c(/C=N/Nc2nc3ccccc3c(=O)n2O)c1	G9a block 28µM, PLK1 PBD inh 24µM
CN1CCC([C@@H]2CN(C(=O)c3ccc4cc[nH]c4c3)C[C@H]2C(N)=O)CC1	none (no result: G9a block, JMJD2A Tudor, BAZ2B block, PLK1 PBD inh, HP1b chromo inh)
COCC(=O)N(Cc1ccco1)c1nnc(C2CCOC2)s1 (configuration not stated)	G9a block 79µM
O=[N+]([O-])c1cc(Cl)ccc1NCCc1ccccn1	G9a block inconclusive, JMJD2A Tudor 45µM, BAZ2B block 10µM, HP1b chromo inh inconclusive
CCc1cc(C=NC2CCCCC2)c(O)s1	G9a block 13µM
Cn1c(=O)[nH]c(=O)c2c1nc(N1CCCC1)n2CCCSc1nc2ccccc2o1	G9a block inconclusive
